From PubChem BioAssay AID588342 (National Center for Advancing Translational Sciences (NCATS), 2011)
Among all 360,000 compounds or so, about 25,000 (6.9%) were called active. Inconclusive results (about 9%) are left out. Calls follow the shape of the dose curve; as a rule, active = well fitted inhibition curve with a large enough effect; inconclusive = small, poorly fitted or top-dose-only effect; inactive = flat fitted curve, though single readings scatter. What follows is part of a selection rich in actives, with near analogues and random picks from the rest.

molecular target: Luciferin 4-monooxygenase (Photinus pyralis) (UniProt P08659); experiment: qHTS profiling assay for firefly luciferase inhibitor/activator using purifed enzyme and Km concentrations of substrates (counterscreen for miR-21 project); conditions: purified FLuc, luminescence inhibition; series mostly up to 57.5 µM; activity change, negative = inhibition: at the top concentration; also: nearly all actives have a fitted effect of over 55% in size;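 as to activity change, negative = inhibition: plate controls were vehicle for no effect and reference inhibitor for full effect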
Excerpt: MLPCN Grant: 1 R21 NS059478-01 (miR-21 grant) Assay Provider: NCGC NCGC Assay Overview: Firefly (Photinus pyralis) luciferase is one of the most commonly used transcriptional reporters for a number of reasons. It is considered one of the more dynamically responsive reporters -that is, responsive to changes in reporter transcription - as it requires no post-translational modifications and is enzymatically active directly after protein synthesis (Wood, 1998). Additionally, the half-life of the luciferase protein is short relative to other reporter-gene products (Wood, 1995). Whereas reporters with long half-lives potentially allow for increased signal due to accumulation of reporter-gene product, once accumulated in the cell, dynamic changes in reporter-gene expression may be difficult to detect(Fan and Wood, 2007; Almond et al., 2004). It has been shown that wild-type P. pyralis luciferase has a half-life of approximately […] hours in mammalian cells (Thompson et al., 1991). Firefly luciferase reporter-gene assays are also generally considered one of the most sensitive assay types (Wood, 1995; Wood, 1998). Although light produced in a bioluminescence reaction is of lower intensity than that produced during fluorescence emission, this is offset by little to no background light inherent to luminescent assays. Thus the luciferase reporter can be expressed at much lower levels than fluorescent proteins while still providing robust signal. # However, it was initially observed, in 1991, by Thompson et al., that compounds that resemble the substrates of firefly luciferase (FLuc) can act as competitive inhibitors of the enzyme, and that these compounds, upon interaction with luciferase in the cell, can actually stabilize the protein and increase its half-life. Accumulated intracellular FLuc protein can be measured as an increase in luminescence signal, upon addition of detection reagents (which contain high concentrations of FLuc substrates) commonly used in high-throughput screening. In cell-based reporter gene assays that use FLuc as the reporter gene to quantitate the potential influence of a given compound against the target biology, this apparent increase in luminescence can mistakenly be interpreted as identification of a compound that is active against the target of interest. This is the case for the miR-21 FLuc reporter gene assay used to identify inhibitors of the miR-21 pathway (PubChem AID 2289) - compounds of interest will inhibit miR-21 biogenesis/expression or activity, and are identified by causing an increase in luminescence, due to increased FLuc translation. However, FLuc inhibitory compounds that stabilize the FLuc protein will give an identical read-out, making it difficult to distinguish compounds that are active against the target from those active against FLuc. Previous profiling work to determine the prevalence of compounds that affect FLuc enzymatic activity (PubChem AID 411) identified that ~3% of the MLSMR library (then at ~72K) inhibited FLuc. […] Since the MLSMR had grown to ~350K compounds, and since it was expected that a significant percentage of compounds found active in the miR-21 FLuc assay would be FLuc inhibitors, the library was screened for activity against FLuc using a biochemical assay of purified FLuc and KM concentrations of FLuc substrates (D-luciferin and ATP).
NCGC Assay Protocol Summary: Reagents: 50mM Tris acetate, pH 7.5; 10mM Mg acetate; 10uM D-luciferin (Sigma #L9504); 10uM ATP; 0.01% Tween-20; 0.05% BSA; 10nM P. pyralis luciferase (Sigma #L9506) Control compounds used were two known firefly luciferase inhibitors (compounds (2) and (5) in Auld et al., 2010), and DMSO. […]

Chain of Luciferin 4-monooxygenase (Photinus pyralis) (P08659 whole entry, looked up): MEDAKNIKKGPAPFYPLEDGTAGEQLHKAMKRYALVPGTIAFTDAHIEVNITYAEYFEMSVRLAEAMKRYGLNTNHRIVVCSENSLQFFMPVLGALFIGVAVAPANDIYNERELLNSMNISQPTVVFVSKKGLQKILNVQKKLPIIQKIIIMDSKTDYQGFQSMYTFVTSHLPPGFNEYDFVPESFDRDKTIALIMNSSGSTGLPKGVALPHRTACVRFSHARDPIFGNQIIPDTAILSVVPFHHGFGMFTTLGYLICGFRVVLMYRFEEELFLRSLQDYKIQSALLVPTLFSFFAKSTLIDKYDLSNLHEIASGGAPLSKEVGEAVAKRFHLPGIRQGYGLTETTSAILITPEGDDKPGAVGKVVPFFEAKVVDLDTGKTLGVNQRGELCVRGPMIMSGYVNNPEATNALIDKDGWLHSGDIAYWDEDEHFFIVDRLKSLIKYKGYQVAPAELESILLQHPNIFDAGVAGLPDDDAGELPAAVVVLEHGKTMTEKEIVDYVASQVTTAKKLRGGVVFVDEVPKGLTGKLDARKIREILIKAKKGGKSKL

Row | SMILES | activity change, negative = inhibition | Potency
1 | COC(=O)c1ccccc1NS(=O)(=O)c1ccc2c(c1)CCCN2C(C)=O | -13.4% (inactive) | –
2 | Cc1ccc(Cn2c(=O)n(CCCC(=O)NCc3ccccc3Cl)c(=O)c3ccccc32)cc1 | 3.41% (inactive) | –
3 | Nc1c(C(=O)NCc2ccccc2)sc2nc3c(cc12)C(=O)CCC3 | 2.35% (inactive) | –
4 | Cc1ccc(S(=O)(=O)NCCC(=O)NNC(=O)C2COc3ccccc3O2)cc1 (configuration not stated) | 0.339% (inactive) | –
5 | COc1ccccc1Nc1c2c(nc3ccc(NC(=O)/C=C/c4cc(OC)c(OC)c(OC)c4)cc13)CCCC2 | 22.1% (inactive) | –
6 | COc1ccc(NC(=O)c2ccc(C#CC(C)(C)O)cc2)cc1 | -18.6% (inactive) | –
7 | CC(C)c1ccc(NC(=O)NC2CCCCC2)cc1 | – | 6.75 µM (active)
8 | Cc1cccc(-c2noc(CCC(=O)NC3CCCC3)n2)c1 | -9.98% (inactive) | –
9 | COc1ccccc1C(=O)OCC(=O)NCCNC(=O)COC(=O)c1ccccc1OC | -0.745% (inactive) | –
10 | O=C(NCc1ccccc1Cl)c1csc2c1CCCCC2 | -13.1% (inactive) | –
11 | COc1ccc(C(=O)Nc2onc3c2CCCC3)cc1 | – | 0.601 µM (active)
12 | COc1cc(NC(=O)Cn2nc(-c3ccc(C)c(C)c3)ccc2=O)cc(OC)c1 | -1.29% (inactive) | –
13 | CCCN1CCc2nc(N3CCN(C)CC3)ncc2C1 | -5.04% (inactive) | –
14 | O=C(CCNS(=O)(=O)c1ccc(Br)cc1)NCC1CCCO1 (configuration not stated) | 3.61% (inactive) | –
15 | Cc1ccccc1CN(c1ccc(C(=O)NCC2CCCO2)cc1)S(C)(=O)=O (configuration not stated) | -0.433% (inactive) | –
16 | COc1cccc(C(=O)NNC(=O)/C=C/c2ccccc2)c1 | 0.538% (inactive) | –

Row | SMILES | activity change, negative = inhibition | Potency
17 | O=C(/C=C/c1ccco1)Nc1cccc(-c2nc3ccccc3[nH]2)c1 | – | 7.57 µM (active)
18 | O=C(N/N=C\c1ccc(Br)cc1)c1ccc(Cn2cccn2)o1 | – | 12 µM (active)
19 | COc1cccc(-n2c(=O)c3c(C)c(C(=O)N(C)C)sc3n(Cc3cccc(C)c3)c2=O)c1 | -3.37% (inactive) | –
20 | Nc1nonc1-n1nnc(C(=O)N/N=C/c2c[nH]c3ccccc23)c1-c1ccccc1 | -1.39% (inactive) | –
21 | O=C(NCC#CCSc1nnc(-c2cccc3ccccc23)o1)c1cccs1 | 1.74% (inactive) | –
22 | CC(=O)N1CCCc2cc(S(=O)(=O)N3CCC(C(=O)NC4CCCCC4)CC3)ccc21 | -3.81% (inactive) | –
23 | O=C(Nc1cccc([N+](=O)[O-])c1)Nn1cnnc1 | 2.4% (inactive) | –
24 | O=C(CSc1nc(=O)[nH]c2c1CCCC2)Nc1cc(C(F)(F)F)ccc1Cl | -12.1% (inactive) | –
25 | OC1CCCN(c2ncnc3c2nnn3Cc2c(F)cccc2Cl)C1 (configuration not stated) | -13.1% (inactive) | –
26 | CC(C)(C)OC(=O)N1CCC(c2c(C(=O)N3CCN(c4cccc(Cl)c4)CC3)cnn2-c2cccc(Cl)c2)CC1 | -3.13% (inactive) | –
27 | CCn1cc(C(=O)NCCc2ccccc2)c(=O)c2cc(S(=O)(=O)N3CCCCCC3)ccc21 | -6.86% (inactive) | –
28 | Nc1ccccc1SC(C[N+](=O)[O-])c1ccccc1 (configuration not stated) | – | 10.7 µM (active)
29 | O=C(CSc1nnc(-c2ccncc2)n1-c1ccc(Cl)cc1)Nc1ccc(C(=O)O)cc1 | -4.75% (inactive) | –
30 | CCOC(=O)c1sc(NC(=O)c2sc(C)nc2C)nc1C | – | 6.01 µM (active)
31 | Cc1csc(NC(=O)CSc2nnc(-c3cccnc3)o2)n1 | 0.524% (inactive) | –
32 | COc1ccc(OC)c(CNC(=O)Cn2nc(C)c3c(C)n(-c4ccccc4)nc3c2=O)c1 | -2.53% (inactive) | –
